The values below come from ChEMBL document CHEMBL4513216, “Probing the Open Global Health Chemical Diversity Library for Multistage-Active Starting Points for Next-Generation Antimalarials” (ACS Infect Dis, 2020).

The structures appear in SMILES notation. Among all 68,000 compounds or so, about 2,700 (4%) showed an effect of 50% or more. The full list was thinned out, with strong results kept by preference.

The test system of this assay is Plasmodium berghei. Put plainly: Screen against P. berghei liver stage (PbLuc), transformed with Luciferase, at 2uM. The class given is functional, HepG2. As to conditions: tested at 2 uM.
For `COc1ccc(N2CCC(N3CCOC(C(F)(F)F)C3)CC2)cc1` (stereo not drawn), the INHIBITION came out at 10.95%.
As to `CNC(=O)CN1CCOCC2(C1)CN(C(=O)C(C)C)CCO2` (stereo not drawn), the INHIBITION is on record as -6.94%.
The result for `O=C(c1nc(Cc2c[nH]c3ccccc23)no1)N1CCCCC1` reads -7.02%; that for `Cc1nc2c(C)cccc2cc1C(=O)N1CCC2(CC1)NCCNC2=O`, 71.07%; that for `CCn1cc(NC(=O)c2cccc(OCC(F)(F)F)n2)cn1`, -44.13%.
On to `CN(Cc1cnc(N)nc1)C(=O)C1CC(=O)N(Cc2ccncc2)C1` (stereo not drawn), for which the INHIBITION is reported as 59.8%.
On to `CC(C)n1cc(CN2CCCN(C(=O)C(C)n3cccn3)CC2)cn1` (stereo not drawn), for which the INHIBITION is on record as -86.2%.
Under `O=C(Cc1cnc(-c2c(Cl)cccc2Cl)s1)N1CCOCC1` stands 56.75%; under `OC1(CNC2CCN(Cc3ccncc3)CC2)CCc2ccccc21` (stereo not drawn), -49.57%; under `COc1no[n+]([O-])c1-c1ccccc1`, 32.19%.
As to `COc1ccc(CN2CCC(c3cc(O)nc(C)n3)C2)c(OC)c1` (stereo not drawn), the INHIBITION was found to be 52.01%.
The result for `CCNC(=O)[C@@H]1C[C@@H](NC(=O)c2cccn2C)CN1CCCSC` reads 29.89%; that for `Cc1ccc(CN2C[C@@H]3COC[C@H](NS(C)(=O)=O)[C@@H]3C2)s1`, 8.88%; that for `O=C(C1CCCC1)N1CCCC1c1nnc2n1CCCCC2` (stereo not drawn), -15.83%.
As for `O=C(C1CCCN(C2CCOCC2)C1)N1CCc2ncccc2C1` (stereo not drawn), the INHIBITION worked out at 34.71%.
Turning to `Cn1cc(C[C@H]2[C@H](O)CCN2Cc2ccncc2)cn1`, the INHIBITION was found to be 20.41%.
Regarding `COC1CCN(C(=O)CC(C)(C)C)CC(=O)N(C)c2ccccc21` (stereo not drawn), the INHIBITION worked out at 51.71%.
Take `CN1CCC(c2nnc3ccc(C(=O)N4CCCCC4)cn23)C1` (stereo not drawn): the INHIBITION is given as 23.43%.
On to `CN1CCOC(CNCc2ccc(OCc3ccccn3)cc2)C1` (stereo not drawn), for which the INHIBITION amounted to -12.27%.
`CCOCCN1C[C@H](C(=O)Nc2cccnc2)[C@@H]2CCO[C@@H]2C1`: the INHIBITION is 8.18%.
For `Cc1ccc(CN[C@@H]2COC[C@H]2Cc2cc(C)no2)cc1`, the INHIBITION is 20.08%.
The result for `COc1cc(N2C[C@@H]3COC[C@]3(COCc3ccccn3)C2)ncn1` reads -14.27%; that for `Cc1cn[nH]c1C1CCCCN1C(=O)CCc1c(C)n[nH]c1C` (stereo not drawn), 5.34%; that for `CCc1n[nH]c(C2CN(C(=O)CCn3ccccc3=O)CCO2)n1` (stereo not drawn), -27.5%.
The result for `COCC1CN(C(=O)c2ccoc2)Cc2cnn(CC3CCOCC3)c21` (stereo not drawn) reads -14.61%; that for `Nc1ncc(C(=O)N2CCC3(CCCO3)CC2)c(-c2ccccc2)n1`, 14.83%; that for `CCS(=O)(=O)Nc1cnn(Cc2cccc(F)c2)c1`, 3.58%.
As for `C1CCN(CCN2CCCCC2C2OCCO2)CC1` (stereo not drawn), the INHIBITION is reported as -26.04%.
As for `CC(C)S(=O)(=O)NCC(Cc1cccc(F)c1)N1CCNC1=O` (stereo not drawn), the INHIBITION came to 53.44%.
On to `CCc1nc(CC(=O)NCC2(C(N)=O)CCOCC2)cs1`, for which the INHIBITION is reported as 55.36%.
Under `COCc1cnc2n1CCN(C(=O)c1cnc3ccccc3c1)C2C` (stereo not drawn) stands -17.69%; under `c1coc(-c2nc3c(c(N4CCCN5CCC[C@H]5C4)n2)CCNCC3)c1`, -53.14%; under `Fc1cnc(N2CC3(CCN(Cc4ccsc4)C3)C2)nc1`, 34.48%.
The result for `CCc1cnc(NCC(c2ccncc2)N2CCOCC2)nc1` (stereo not drawn) reads 0.12%; that for `O=C(NCCOc1ccc(Cl)cn1)Nc1nccs1`, 50.61%.
As to `CN(C)CC1CN(Cc2coc(-c3ccc(Cl)cc3)n2)CCO1` (stereo not drawn), the INHIBITION worked out at 35.23%.
Under `CN(Cc1ccco1)C(=O)c1ccc(=O)n(C)c1` stands 1.13%; under `CCC(=O)N1CCN(C(=O)CCn2cccn2)CC1`, -27.69%.
The result for `CSCC(=O)Nc1cccc(Oc2ccccn2)c1` reads -7.6%.
As to `CC(=O)N1CCCN(CCn2nc3ccccn3c2=O)CC1`, the INHIBITION came out at 52.66%.
For the compound `c1cnc(N2CC3(CCN(C4CCOCC4)CC3)c3ccccc32)nc1`, the INHIBITION is -23.45%.
As to `CN(C)c1ncccc1NC(=O)COCC1CC1`, the INHIBITION is listed as 64.35%.
Under `O=C(c1cccc(OC2CCCC2)c1)N1CCCC(n2cncn2)C1` (stereo not drawn) stands 27.55%.
The result for `Nc1ncccc1CN1C[C@@H](C(=O)O)[C@H](c2cccc(F)c2)C1` reads 1.22%; that for `O=C(c1ccc(F)cc1)N1C[C@@H]2COC[C@]2(COc2cccnc2)C1`, -55.8%.
Regarding `CCc1nc(C2CCCN(C(=O)c3ccc4[nH]cnc4c3)C2)no1` (stereo not drawn), the INHIBITION is 52.52%.
In the case of `O=C(NCc1nccs1)N1CCOC(c2ccccc2Cl)C1` (stereo not drawn), the INHIBITION was -71.45%.
Regarding `CCN(Cc1cc(=O)n2cc(Br)ccc2n1)C1CC1`, the INHIBITION is -15.9%.
Under `CC(C)NC(=O)C1CN(C(=O)N(C)C)CC12CCOCC2` (stereo not drawn) stands 58.87%; under `Cc1noc2ncc(C(=O)NCC3CCN(C(C)C)C3)cc12` (stereo not drawn), -5.2%.
With `CCC(C)(C)NC(=O)COC(=O)c1cc(C)ccc1NC(=O)N(C)C`, the INHIBITION worked out at 60.64%.
Under `Cc1cc(C)n(CC2CCCN2CC(=O)Nc2nncs2)n1` (stereo not drawn) stands 37.08%; under `O=C1CC2(CCN(S(=O)(=O)C3CC3)C2)CN1c1cncnc1` (stereo not drawn), 34.34%.
The result for `CN(C)C1CC2(CCN(C(=O)c3csnn3)CC2)c2ccccc21` (stereo not drawn) reads 24.51%.
For `O=C(c1ccc[nH]1)N1CCOCC2(C1)CN(c1ccccc1)C(=O)CO2` (stereo not drawn), the INHIBITION was -15.09%.
Turning to `Cc1csc(N2CCC(NCC3(O)CCc4ccccc43)CC2)n1` (stereo not drawn), the INHIBITION stood at 72.05%.
The result for `CC(=O)N(Cc1ncc(C)o1)C1CCN(Cc2ccccc2F)C1` (stereo not drawn) reads 20.35%; that for `Cc1cc(C[C@@H]2COC[C@@H]2NC(=O)CN2CCCC2)on1`, -56.02%; that for `N#Cc1ccc(N2CCC3(CC2)CC(N2CCOCC2)CO3)cc1` (stereo not drawn), -0.69%.
For `CCS(=O)(=O)N1CCC2(CC1)CN(CC1CCOC1)c1ccccc12` (stereo not drawn), the INHIBITION is on record as 17.89%.
`Cc1[nH]ncc1C(=O)N(CC(C)C)CC(O)c1ccc(F)cc1` (stereo not drawn): the INHIBITION was determined as 25.65%.
Take `Cn1cc(CN2CCCC(CCc3ccc(F)cc3F)C2)cn1` (stereo not drawn): the INHIBITION is on record as 69.71%.
Under `Cc1ccc2cccc(Oc3nc(C)c(C(=O)O)s3)c2n1` stands 27.11%.
The result for `Cn1ncc2c(NC3CCC3)nc(-c3ccncc3)nc21` reads -24.62%.
Under `COc1ccc(-c2nccnc2C2CCN(C(C)=O)CC2)cc1` stands -30.31%; under `COc1ccccc1N1CCN(CC[C@H](O)c2ccccc2)CC1=O`, -23.57%.
With `CNC(=O)C1CCN(C(=O)CCn2cccn2)CC1`, the INHIBITION is given as -84.03%.
Under `CCn1ncc2c1C(COCC1CC1)N(Cc1ccccn1)CC2` (stereo not drawn) stands 1.74%.
Consider `Cn1cc(C(=O)NC2CCCC2)c(-c2cccnc2)n1`, for which the INHIBITION is given as -18.81%.
Under `COc1ccnc(CN2CCC=C(C(C)NC(C)=O)C2)c1OC` (stereo not drawn) stands 21.97%; under `COc1ccc2c(ccn2CCCN)c1`, -19.92%.
Under `Cc1cc(NC(=O)CN2CCCCC2Cn2nc(C)nc2C)on1` (stereo not drawn) stands 27.5%; under `CSC(C)C(=O)NCc1ccnc(N2CCN(C)CC2)c1` (stereo not drawn), 22.29%; under `CN(Cc1c(F)cccc1Cl)C(=O)c1cnn(CCN2CCOCC2)c1`, -9.03%.
The result for `Cc1nccc(NCc2cncc3c2CCN(CC2CCOC2)C3)n1` (stereo not drawn) reads 22.23%; that for `CCc1nnc2n1CCN(Cc1cc(Cl)c3c(c1)OCCCO3)C2`, -3.57%; that for `CC(Cn1cncn1)NC(=O)NCC(C)(C)c1ccc(F)cc1` (stereo not drawn), 38.1%.
On to `O=C(NCc1cncc2c1CCN(CC1CCOC1)C2)c1ccno1` (stereo not drawn), for which the INHIBITION is listed as 69.13%.
Under `CC(C)c1nnc2ccc(N3CCC(C(=O)O)CC3)nn12` stands 16.54%; under `COCCC(=O)N1CCCC(CCC(=O)Nc2ccc(Cl)cc2)C1` (stereo not drawn), -0.62%.
Under `CCc1nc(C2CCCN2C(=O)CCc2nc(C3CC3)no2)no1` (stereo not drawn) stands -25.46%.
The result for `CCOc1cc(CNC(=O)CNC(=O)CC2CCCCC2)ccn1` reads 9.29%; that for `CN1CCN(S(=O)(=O)C2CC2)Cc2cccnc21`, -5.9%.
On to `Cc1nc(CN2CCCC(NCCCOc3ccc(F)cc3)C2)no1` (stereo not drawn), for which the INHIBITION is 4.18%.
Under `COc1ccc(-c2cc3nn(CC(N)=O)c(=O)n3c(C)n2)cc1` stands 52.74%.
Under `O=C(c1nc(Cc2c[nH]c3ccccc23)no1)N1CCCC1` stands 70.87%.
Under `COc1cccc(OCCNCc2c(C)nn(C)c2N(C)C)c1` stands -14.3%; under `Cc1ccc(C(=O)NS(=O)(=O)c2cccc3cnccc23)c(=O)[nH]1`, -14.17%; under `Cc1nc2ccccn2c1CN(Cc1cccnc1)CC1CCCO1` (stereo not drawn), 41.76%.
In the case of `Cc1cccc2c1nc(COCC(=O)O)n2-c1cnc(N)cn1`, the INHIBITION was -15.37%.
As for `CCCc1nc(C(C)(C)NC(=O)C2CC(=O)N(CC3CC3)C2)no1` (stereo not drawn), the INHIBITION is 71.48%.
Regarding `CN(C)Cc1nc(C(C)(C)NC(=O)C2CC(=O)N(CC3CC3)C2)no1` (stereo not drawn), the INHIBITION was determined as 17.39%.
The result for `CCCc1nc(C(C)(C)NC(=O)C2CC(=O)N(CC)C2)no1` (stereo not drawn) reads -2.17%.
Under `O=C(NCCO)c1coc(Cn2cnc3ccccc32)n1` stands 5.82%; under `CN(Cc1cnc(N)nc1)C(=O)c1coc(COc2cccc(F)c2)n1`, 51.31%.
Under `CN(Cc1cnc(N)nc1)C(=O)c1coc(COc2ccccc2)n1` stands -31.73%; under `CN(CC(O)CO)C(=O)c1coc(COc2cccc(F)c2)n1` (stereo not drawn), -5.13%; under `CCOCCCNC(=O)C1(C)CCC(=O)N1Cc1ccccc1F` (stereo not drawn), 15.96%.
On to `CSCc1nc(CCNC(=O)C(N)c2c(C)n[nH]c2C)cs1` (stereo not drawn), for which the INHIBITION was -4.29%.
For the compound `CN(C)CC1(O)CCN(C(=O)c2ccc(-n3cnnc3)cc2Cl)C1` (stereo not drawn), the INHIBITION came out at 21%.
The result for `O=C(c1ccnc(-n2cnnc2)c1)N1CCCC2(CCNC2)C1` (stereo not drawn) reads 7.67%.
The result for `O=C(c1ccc(-n2cnnc2)cc1Cl)N1CCCC2(CCNC2)C1` (stereo not drawn) reads 57.75%; that for `O=C(c1cccc(-c2ccc(F)cc2)c1)N1CCCC(O)(CO)CC1` (stereo not drawn), 35.7%.
The result for `CNc1ccc(C)cc1C(=O)N1CCCC2(CCNC2)C1` (stereo not drawn) reads 8.3%; that for `O=C(c1cccc(Oc2ccccc2)c1)N1CCCC(O)(CO)CC1` (stereo not drawn), 53.66%; that for `O=C(c1ccc(-n2cnnc2)cc1Cl)N1CCCC(O)(CO)CC1` (stereo not drawn), 58.57%.
In the case of `O=C(c1ccc(-n2cccn2)cc1Cl)N1CCCC(O)(CO)C1` (stereo not drawn), the INHIBITION was found to be 21.36%.
For the compound `N#Cc1cccc(C(=O)N2CCCC(O)(CO)CC2)c1` (stereo not drawn), the INHIBITION was found to be 16.82%.
